Most compounds without a hit are left out; they make up all but 21% or so of the library.
NS1 function inh: inhibitors of influenza NS1 protein function | Potency, µM (titrated, usually from 46.1 µM), for inactives: at the highest dose activity, positive = more growth | actives 0.4% (n = 270,000) | AID 2326; calls by dose curve; note: potency is the fitted concentration of half-maximal effect; actives are rising curves; nearly all actives have a fitted effect of over 50% in size
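OD600 was taken as the measure of yeast growth restored by compound in an NS1-expressing S. cerevisiae strain. Cells had been washed out of glucose medium and diluted 1:100 into galactose -URA medium, pH 6.0.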
Pf growth 48h: P. falciparum growth inhibition at 48 hours (one generation); P. falciparum luciferase growth in erythrocytes, 48 h; Potency, µM (doses to about 28.7 µM), for the others: top-dose activity change, negative = inhibition, actives largely listed as inhibitors; actives 5.9% (n = 310,000); AID 504832; note: potency is the fitted concentration of half-maximal effect; % is set by controls: 0 for no effect and ±100 for the full control effect
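Parasite viability was followed by luminescence of a genomically integrated firefly luciferase. Cultures held 0.1% parasitemia at 2% hematocrit (final), incubated under 5% CO2 at 37 C.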
SARS PLpro yeast: blocks SARS-CoV papain-like protease in a yeast assay; S. cerevisiae expressing SARS-CoV PLpro, growth rescue; AID 485353; Potency, µM (doses to about 32.9 µM), inactives show at the top dose activity, positive = growth rescue, usual class: activators; actives 0.19% (n = 330,000); calls by dose curve; note: potency is the fitted concentration of half-maximal effect; 0% is about no effect; nearly all actives have a fitted effect of over 55% in size
Pf growth 96h: P. falciparum growth inhibition at 96 hours; P. falciparum luciferase reporter growth, 96 h; actives 6.9% (n = 320,000); Potency, µM (doses to about 28.7 µM), without a hit: at the highest dose activity change, negative = inhibition, actives largely listed as inhibitors; note: potency is the fitted concentration of half-maximal effect; % is set by controls: 0 for no effect and ±100 for the full control effect
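Two parasite generations (96 h, 37 C, 5% CO2) of compound exposure in infected erythrocytes (0.05% parasitemia, 2% hematocrit). Luciferase-reporter P. falciparum; decreased luminescence indicates inhibited growth, aimed at apicoplast-acting delayed death.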
Shiga inhibitor: inhibitors of Shiga toxin in Vero cells; actives 9.2% (n = 290,000); inhibition, % at 38.7 µM; AID 2315; Vero cells, Shiga toxin protein synthesis inhibition reporter; in the data active = inhibition mostly above about 28%, no sharp cut-off; inactive = mostly below about 43%; note: 0% is about no effect
CHX counter: counter-screen hit for Shiga toxin inhibitors, cycloheximide. cell reporter, cycloheximide protein synthesis inhibition counterscreen. max response, %. actives 12% (n = 300,000). AID 2314; in the data active = max response mostly above about 13%, no sharp cut-off; inactive = mostly below about 14%; note: read at 38.3 µM for the half of the compounds with a filed dose; 0% is about no effect
Numbers without * were called inactive; i = inactive; ? = inconclusive; / = no result given; [ ] = another dose, or the depositor's remark. Unless noted, calls come from the whole dose curve; as a rule, active = well fitted inhibition curve with a large enough effect; inconclusive = small, poorly fitted or top-dose-only effect, or another doubt; inactive = no such curve, though single readings can be large or run the other way.

SMILES | NS1 function inh | Pf growth 48h | SARS PLpro yeast | Pf growth 96h | Shiga inhibitor | CHX counter
CC(C)CC1(C)NC(=O)N(CC(=O)Nc2ccc3c(c2)CCC3)C1=O (stereo unspecified) | 6% | -9% | 0% | 29% | 46 | 22
Cc1cccc(NC(=S)N(CCN2CCOCC2)Cc2cc3cc4c(cc3[nH]c2=O)OCCO4)c1 | -2% | ? | -1% | i | -8 | 0
Cc1ccc(S(=O)(=O)CC(=O)N(C)C)cc1 | 8% | -15% | 19% | / | 9 | 1
COc1cc(OC)c(NC(=O)CN(C)S(=O)(=O)c2ccc3[nH]c(=O)oc3c2)cc1Cl | 8% | 11% | -4% | ? | 18 | -9
COc1ccc(OCCNC(=O)c2ccccc2OCC(=O)N2CCCCC2)cc1 | -36% | ? | 20% | 10% | 2 | -2
Cc1cccc2sc(NC(=O)c3ccc(OCC4CCCO4)cc3)nc12 (stereo unspecified) | 2% | ? | 0% | -16% | 100* | 46*
Cc1c(C(=O)NCc2cccs2)oc2ccc(S(=O)(=O)N3CCOCC3)cc12 | -10% | ? | 3% | 3% | -28 | -10
C/C(CC(=O)NCc1ccccc1Cl)=N/NC(=O)c1ccccn1 | 4% | 38% | -2% | 10% | 79* | 25*
Cc1ccc(NC(=O)CCc2c(C)nn(-c3ccc(N4CCOCC4)nn3)c2C)c(C)c1 | -5% | 11% | -14% | 238% | 35 | -2
CCc1cc(C(=O)Cc2ccc(F)cc2)c(O)cc1O | -47% | ? | -20% | 69% | -8 | -5
CC(C)(C)NC(=O)NC(=O)CN1CCN(S(=O)(=O)c2ccc3c(c2)CCCC3)CC1 | / | 9.3µM* | -1% | 7.4µM* | / | /
O=C(NNC(=O)C1CCCN(S(=O)(=O)c2ccc3ccccc3c2)C1)C1CC1 (stereo unspecified) | 2% | 13% | -1% | 84% | 20 | -2
O=C(CN1CCN(c2ccccc2)CC1)Nc1ccccc1C(F)(F)F | -18% | -16% | 2% | / | -5 | -2
COc1cc(C(=O)NCCC2=CCCCC2)ccc1OCc1c(C)noc1C | / | ? | 0% | ? | / | /
N=C1c2ccccc2CN1c1ccc(F)c([N+](=O)[O-])c1 | -2% | 12µM* | 0% | ? | -1 | 3
COc1ccc(C(=O)Nc2cccc(OC)c2)cc1 | -50% | / | -13% | 12% | 91* | 58*
COc1cc(NC(=O)c2ccccc2Cl)ccc1NC(=O)c1cccs1 | / | 142% | 0% | 26% | 105* | 46*
CC(C)n1cc(C(=O)N2CCCC(Nc3ccc(F)c(F)c3)C2)cn1 (stereo unspecified) | 14% | 0% | -3% | -25% | 14 | 27*
CCOC(=O)C1=CC[C@@H](c2cccc(C)c2)N(S(=O)(=O)c2ccc(C)cc2)[C@H]1C(=O)OCC | / | ? | 1% | ? | / | /
O=C(Nc1cc([N+](=O)[O-])ccc1O)c1cccc([N+](=O)[O-])c1 | 3% | 33% | 0% | -3% | / | 6
CN(C)c1nc2ccc(OCCN3CCCCC3)cc2s1 | -2% | 67% | 0% | 47% | 57 | 42*
COc1ccccc1-c1nnc2sc(COc3ccc(Cl)cc3Cl)nn12 | -117% | ? | 8% | 10µM* | -22 | -2
NCCCCC(NC(=O)C1CCCN1C(=O)C1CSSCC(N)C(=O)NC(Cc2ccc(O)cc2)C(=O)NC(Cc2ccccc2)C(=O)NC(CCC(N)=O)C(=O)NC(CC(N)=O)C(=O)N1)C(=O)NCC(N)=O (stereo unspecified) | -10% | -5% | 5% | 3% | -10 | -2
CC1CCCCC1NC(=O)c1cc2ccccc2o1 (stereo unspecified) | 0% | 22% | 10% | ? | 35* | 35*
O=C(Cc1cccs1)NNC(=O)c1ccc(F)cc1 | 10% | 15% | 17% | -13% | -12 | -3
CCOC(=O)c1c(NC(=O)C(C)Sc2cccc[n+]2[O-])sc2c1CCN(Cc1ccccc1)C2 (stereo unspecified) | 1% | 9.3µM* | 10% | 5.2µM* | -14 | -5
CCc1cc(C(=O)COc2ccccc2F)c(O)cc1O | -47% | ? | -24% | ? | 16 | 28*
CN(C)c1ccc(SC#N)cc1 | -4% | 6.6µM* | 1% | 2.9µM* | -2 | 1
Cc1cc(C)cc(-n2c(=O)c3ccccc3n(CC(=O)NCC3CCCO3)c2=O)c1 (stereo unspecified) | 7% | 36% | -1% | 0% | -10 | -3
